# Assay results published in PubChem BioAssay (NCI).
# This is part of a sample that, as a whole, favours compounds with a hit. Of some 83,000 tested, about 20% had one in any assay.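 Cells were grown in 96-well plates and exposed to the test compound at a single concentration for 48 hours; results are reported as percent growth, with values below 10 considered active.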 Calls of active or inactive are those of the source.
# Tested on: SNB-19 CNS
# Assay: NCI-60 one-dose screen, 48 h (100 = growth as untreated, 0 = no growth, -100 = all killed)
# Settings: 10 µM unless noted
# Description: Growth inhibition of the SNB-19 human tumor cell line is measured as a screen for anti-cancer activity. Cells are grown in 96 well plates and exposed to the test compound for 48 hours. Compounds are tested at a single concentration, which is 10^-5 M for most compounds. The reported endpoint is percent growth (GI% or GIPRCNT), where numbers from 0 - 100% represent growth inhibition, and numbers from -100% - 0 represent cell death. For example, a value of 40 represents 60% growth inhibition. A value of 0 means no net growth occurred over the course of the experiment. A value of -40 indicates 40% of cells at the beginning of the experiment died by the end of the experiment. A value of -100 means all cells are dead at the end of the experiment.
# NCI-60 Human Tumor Cell Lines Screen was performed using the standard one-dose NCI protocol, which is described in more detail at https://dtp.cancer.gov/discovery_development/nci-60/default.htm.
# Compounds with GIPRCNT values below 10 were considered active. Activity score was based on GIPRCNT using the following formula: […]
# Score is 0 for GIPRCNT values of 100 or above, 50 for GIPRCNT values of 0, and 100 for GIPRCNT values of -100.
row,SMILES,growth
1,Cn1cc(-c2csc(-c3cn(CCCN4CCCCC4)c4ccc(F)cc34)n2)c2cccnc21,90.3% (inactive)
2,C=C1C(=O)O[C@H]2[C@H]1CC/C(Cn1cc(-c3ccc(OC)cc3)nn1)=C\CC[C@@]1(C)O[C@@H]21,69.5% (inactive)
3,CC(=O)O[C@H]1CC[C@@]2(C)[C@@H](CC[C@@H]3[C@@H]2CC(=O)[C@@]2(C)[C@H]3C[C@@H](C3CCCC3=O)[C@@H]2C(C)=O)C1 (stereo not given in full),94.2% (inactive)
4,O=S(=O)(NCCNc1cc(-c2cn(-c3ccccc3)nc2-c2cccc(O)c2)ccn1)c1ccc(Br)cc1,41.3% (inactive)
5,CCN(CC)CCCCCCNc1ccnc2cc(Cl)ccc12,113% (inactive)
6,NNC(=O)c1nc2ccccc2[nH]1,103% (inactive)
7,CC(=O)O[C@@H]1CCN2C(=O)N(C)c3ccccc3[C@@H]2C1,98.3% (inactive)
8,Cn1cc(-c2nc(-c3c[nH]c4ncccc34)cs2)c2cc(Cl)ccc21,74.4% (inactive)
9,CN(C)c1ccc(N=C2C=CC(=O)C=C2)cc1,83.6% (inactive)
10,O=C(N/N=C/c1ccccc1SSc1ccccc1/C=N/NC(=O)c1ccccc1)c1ccccc1,44.8% (inactive)
11,CN(C)c1ccc(C(=O)c2ccc(N(C)C)c(N)c2)cc1N,45.3% (inactive)
12,COC(=O)[C@]12CC[C@@H](C)[C@H](C)[C@@H]1C1=CC[C@@H]3[C@@]4(C)C[C@@H](OC(C)=O)[C@H](O)[C@@](C)(COC(C)=O)[C@@H]4[C@H](O)C[C@@]3(C)[C@]1(C)CC2,-82.6% (active)
13,C#CCC(C)(O)/C=C/C1=C(C)CCCC1(C)C (stereo not given),95.8% (inactive)
14,COc1cc2nc(Cl)nc(Nc3cccc(C(=O)/C=C/c4ccc(F)cc4)c3)c2cc1OC,50.1% (inactive)
15,COc1cc2ncnc(Nc3ccc(Oc4ccnc(C)c4)c(C)c3)c2cc1NC(=O)CC1CCSS1 (stereo not given),-32.2% (active)
16,COc1cc2nc(Cl)nc(Nc3cccc(C(=O)/C=C/c4ccccc4)c3)c2cc1OC,32.9% (inactive)
17,Nc1nc2c(c(=O)[nH]1)C(c1ccc3c(c1)OCO3)C=C(C(=O)O)N2 (stereo not given),104% (inactive)
18,Cc1ccc(Sc2sc(-c3ccccc3)nc2[P+](c2ccccc2)(c2ccccc2)c2ccccc2)cc1,10.4% (inactive)
19,COc1cc2c(cc1OC)C(=O)/C(=C/c1cc(-c3ccc4c(c3)OCO4)n[nH]1)C2,9.31% (active)
20,c1ccc(-c2nc(Nc3ccc(-c4nc5ccccc5[nH]4)cc3)nc(N3CCOCC3)n2)cc1,-18.6% (active)

row,SMILES,growth
1,C=C(C)[C@@H]1CC[C@]2(C(=O)N3CCN(C)CC3)CC[C@]3(C)[C@H](CC[C@@H]4[C@@]5(C)C/C(=C/c6ccc(C(F)(F)F)cc6)C(=O)C(C)(C)[C@@H]5CC[C@]43C)[C@@H]12,97.3% (inactive)
2,N=C(N)N=Nc1ccc(O)cc1,56.8% [100 µM] (inactive)
3,COc1ccc(C2=NN(c3nc(-c4ccc(OC)cc4)c(C#N)c(=O)n3C)C(=O)CC2)cc1,96.7% (inactive)
4,CN1CCN(c2nc(-c3cccc4ccccc34)nc3sc4c(c23)CCCCCC4)CC1,91.5% (inactive)
5,COc1cccc(NC(=O)c2sc3nc4c(cc3c2N)C(=O)CCC4)c1,41.6% (inactive)
6,O=C1c2ccccc2NC(c2cn(-c3ccccc3)nc2-c2cccnc2)N1Cc1ccccc1 (stereo not given),109% (inactive)
7,Cc1ccc(N(CC(=O)Nc2ccc(S(=O)(=O)NC3CCN(C)CC3)cc2)S(=O)(=O)c2ccc(Cl)cc2)cc1,88.3% (inactive)
8,CC1=CC(=O)N(c2cccc3c(N4C(=O)C=C(C)C4=O)cccc23)C1=O,102% (inactive)
9,C=COCCCCCCCCCCCCCCCCCC,96.9% (inactive)
10,O=C(c1ccccc1)C(CN1CCOCC1)c1ccccc1 (stereo not given),78.3% (inactive)
11,CCOC(=O)c1ccc2c(c1)[n+](=O)c(C(=O)C1CCCS1)c(C(F)(F)F)n2[O-] (stereo not given),-77.4% (active)
12,CC1(C)C=CC[C@]2(C)[C@H]3CC[C@@H]4[C@H]5[C@H](C(=O)/C=C/c6cccnc6)CC[C@]5(CO)CC[C@@]4(C)[C@]3(C)CC[C@@H]12,-90.4% (active)
13,CC(=O)NC1=C(C#N)C(c2ccccc2Cl)c2c(ccc3ccccc23)O1 (stereo not given),58.1% (inactive)
14,COC(=O)[C@@H]1[C@H]2C[C@H]3c4[nH]c5cc(OC)ccc5c4CCN3C[C@@H]2C[C@H](OC(=O)/C=C/c2ccnc(OC)c2)[C@H]1OC,86.7% (inactive)
15,OCC1OC(n2cnc3c(Cl)ncnc32)CC1O (stereo not given),96.1% (inactive)
16,Clc1ccc2c(NCCNc3nc(-c4ccccc4)cc(-c4ccccc4)n3)ccnc2c1,-51.7% (active)
17,Nc1c(C(=O)Nc2cccc(Cl)c2)sc2ncc(Cl)cc12,105% (inactive)
18,Cc1cc(Cl)nc(N(CCCNc2ccnc3cc(Cl)ccc23)Cc2ccco2)n1,31.5% (inactive)
19,Cc1cc2nc3c4cc(O)ccc4n(CCN(C)C)c3nc2cc1C,2.18% (active)
20,Oc1ccc(CCC2CCCC(CCc3ccc(OCCF)cc3)N2)cc1 (stereo not given),101% (inactive)
